Test results reported in PubChem BioAssay AID743100 (Vanderbilt Specialized Chemistry Center, 2013).
A number with no mark means an inactive call. Calls of active or inactive are those of the source.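 How the source made its calls: active means calcium response above 60% of the acetylcholine maximum at human M5, as a positive modulator; inactive means the rest.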

target: Muscarinic acetylcholine receptor M5 (Homo sapiens) (UniProt P08912); test: M5 muscarinic receptor positive allosteric modulators, cell-based, single concentration, CHO-K1 hM5, calcium flux (AID 743100); conditions: CHO-K1 hM5, Fluo-4 calcium flux, ACh EC20, hits give high values; at 10 µM unless noted
Sequence (P08912 whole entry, looked up): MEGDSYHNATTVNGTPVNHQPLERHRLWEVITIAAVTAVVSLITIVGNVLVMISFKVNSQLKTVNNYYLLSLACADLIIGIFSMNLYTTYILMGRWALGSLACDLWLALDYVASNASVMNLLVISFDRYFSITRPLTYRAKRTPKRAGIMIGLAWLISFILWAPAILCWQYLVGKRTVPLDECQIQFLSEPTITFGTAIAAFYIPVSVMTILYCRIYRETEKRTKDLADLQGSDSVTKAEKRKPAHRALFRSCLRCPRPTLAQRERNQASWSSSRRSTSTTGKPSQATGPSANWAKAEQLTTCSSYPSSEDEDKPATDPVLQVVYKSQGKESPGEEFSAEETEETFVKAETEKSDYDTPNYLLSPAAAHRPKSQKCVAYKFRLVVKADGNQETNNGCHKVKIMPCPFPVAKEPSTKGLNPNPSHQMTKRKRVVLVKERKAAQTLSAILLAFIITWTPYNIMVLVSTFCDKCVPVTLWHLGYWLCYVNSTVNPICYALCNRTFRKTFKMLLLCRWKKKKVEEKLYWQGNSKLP

Row | Structure (SMILES) | % ACh max response
1 | CCN(Cc1cccc(C)c1)C(=O)C1CCN(S(=O)(=O)c2ccc3cn[nH]c3c2)CC1 | 85.8% (active)
2 | CCN(C(=O)C1CCN(S(=O)(=O)c2ccc3c(c2)CCC3)CC1)[C@H](C)c1ccccc1 | 91.5% (active)
3 | CCN(Cc1ccccc1)C(=O)C1CCN(S(=O)(=O)c2ccc3cn(C)nc3c2)CC1 | 64.9% (active)
4 | CCN(Cc1cccc(C#N)c1)C(=O)C1CCN(S(=O)(=O)c2ccc3cn[nH]c3c2)CC1 | 46.2%
5 | CCN(Cc1ccccc1)C(=O)C1CCN(S(=O)(=O)c2cccc3nsnc23)CC1 | 40.8% [at 30 µM]
6 | CCN(Cc1ccccc1)C(=O)C1CCN(S(=O)(=O)c2ccc3occc3c2)CC1 | 82.1% [at 30 µM] (active)
7 | CCN(Cc1ccccc1)C(=O)C1CCN(S(=O)(=O)c2ccccc2OC(F)(F)F)CC1 | 17.5% [at 30 µM]
8 | CCN(Cc1ccccc1)C(=O)C1CCN(S(=O)(=O)c2ccccc2C#N)CC1 | 24% [at 30 µM]
9 | O=C(NCc1ccccc1)C1(Cc2ccccc2)CCN(S(=O)(=O)c2ccc3occc3c2)CC1 | 20.1%
10 | CCN(Cc1ccccc1)C(=O)C1CCN(S(=O)(=O)Cc2cccc(C(F)(F)F)c2)CC1 | 25.5% [at 30 µM]
11 | CCN(Cc1ccccc1)C(=O)C1CCN(S(=O)(=O)c2ccc3nsnc3c2)CC1 | 77.9% [at 30 µM] (active)
12 | CCN(Cc1ccccc1)C(=O)C1CCN(S(=O)(=O)Cc2ccccc2Br)CC1 | 5.25% [at 30 µM]
13 | CCN(Cc1ccccc1)C(=O)C1CCN(S(=O)(=O)c2cccc(OC)c2)CC1 | 72.2% [at 30 µM] (active)
14 | CCN(Cc1ccccc1C(F)(F)F)C(=O)C1(F)CCN(S(=O)(=O)c2ccc(-n3cccn3)cc2)CC1 | 51.8%
15 | CCN(Cc1ccccc1)C(=O)C1CCN(S(=O)(=O)c2cccc(C(F)(F)F)c2)CC1 | 63.9% [at 30 µM] (active)
16 | CC1c2ccccc2CCN1C(=O)C1CCN(S(=O)(=O)c2ccc3occc3c2)CC1 (configuration not stated) | 28.5%

Row | Structure (SMILES) | % ACh max response
17 | CCN(Cc1cccc(C(F)(F)F)c1)C(=O)C1CCN(S(=O)(=O)c2ccc3cn[nH]c3c2)CC1 | 35.4%
18 | CCN(CC1CCN(S(=O)(=O)c2cccc(OC)c2)CC1)C(=O)c1ccccc1 | 15.2%
19 | CCCc1ccc(S(=O)(=O)N2CCC(C(=O)N(CC)Cc3ccccc3)CC2)cc1 | 62.9% [at 30 µM] (active)
20 | CCN(Cc1ccccc1)C(=O)C1CCN(S(=O)(=O)Cc2ccc(Br)cc2)CC1 | 26.2% [at 30 µM]
21 | CCN(CC1CCN(S(=O)(=O)c2ccc3c(c2)OCCO3)CC1)C(=O)c1ccccc1 | 11.3%
22 | CCN(Cc1ccccc1)C(=O)C1CCN(S(=O)(=O)CC(C)(C)C)CC1 | 17% [at 30 µM]
23 | CCN(Cc1ccccc1)C(=O)C1CCN(S(=O)(=O)c2ccccc2C)CC1 | 28.6% [at 30 µM]
24 | CCN(C(=O)C1CCN(S(=O)(=O)c2ccc3c(c2)CCO3)CC1)[C@H](C)c1ccccc1 | 97.5% (active)
25 | CCN(Cc1ccc(-c2ccccc2)cc1)C(=O)C1CCN(S(=O)(=O)c2ccc3cn[nH]c3c2)CC1 | 24.8%
26 | O=C(C1CCN(S(=O)(=O)c2ccc3[nH]ncc3c2)CC1)N1Cc2ccccc2C1 | 32.5%
27 | CCN(CC1CCN(S(=O)(=O)c2ccc(OC)cc2)CC1)C(=O)c1ccccc1 | 15.2%
28 | CCN(Cc1ccccc1)C(=O)C1CCN(S(=O)(=O)c2ccc(OC)c(OC)c2)CC1 | 56% [at 30 µM]
29 | CCN(Cc1ccc(F)cc1)C(=O)C1CCN(S(=O)(=O)c2ccc3cn[nH]c3c2)CC1 | 52.1%
30 | CCN(Cc1ccccc1C#N)C(=O)C1CCN(S(=O)(=O)c2ccc3cn[nH]c3c2)CC1 | 36.8%
31 | CCN(Cc1ccccc1)C(=O)C1CCN(S(=O)(=O)c2ccc(Br)cc2)CC1 | 62.1% [at 30 µM] (active)
32 | CCN(Cc1ccccc1)C(=O)C1CCN(S(=O)(=O)c2ccc(OC(F)F)cc2)CC1 | 66.1% [at 30 µM] (active)
